Experimental data published in PubChem BioAssay (NCI).
Compounds without any hit were thinned out: in the full panel of roughly 83,000, 20% have a hit.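 96-well plates, one dose, 48 hours. Percent growth reported; active if below 10.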 Values without a mark were called inactive. Active and inactive are the calls of the source.

Assays:
Assay in all cases: NCI-60 one-dose screen, 48 h (100 = growth as untreated, 0 = no growth, -100 = all killed)
Settings in all cases: 10 µM unless noted
HCT-15 colon = tested on: HCT-15 colon
HT29 colon = tested on: HT29 colon
SNB-75 CNS = tested on: SNB-75 CNS
SNB-19 CNS = tested on: SNB-19 CNS
PC-3 prostate = tested on: PC-3 prostate
SK-MEL-5 melanoma = tested on: SK-MEL-5 melanoma
UACC-62 melanoma = tested on: UACC-62 melanoma
LOX IMVI melanoma = tested on: LOX IMVI melanoma
SK-MEL-28 melanoma = tested on: SK-MEL-28 melanoma
EKVX NSCLC = tested on: EKVX NSCLC
SN12C renal = tested on: SN12C renal
UO-31 renal = tested on: UO-31 renal
TK-10 renal = tested on: TK-10 renal
ACHN renal = tested on: ACHN renal
CAKI-1 renal = tested on: CAKI-1 renal
A498 renal = tested on: A498 renal
CCRF-CEM leukemia = tested on: CCRF-CEM leukemia
MOLT-4 leukemia = tested on: MOLT-4 leukemia
SK-MEL-2 melanoma = tested on: SK-MEL-2 melanoma

Row | SMILES | growth (HCT-15 colon) | growth (HT29 colon) | growth (SNB-75 CNS) | growth (SNB-19 CNS) | growth (PC-3 prostate) | growth (SK-MEL-5 melanoma) | growth (UACC-62 melanoma) | growth (LOX IMVI melanoma) | growth (SK-MEL-28 melanoma) | growth (EKVX NSCLC) | growth (SN12C renal) | growth (UO-31 renal) | growth (TK-10 renal) | growth (ACHN renal) | growth (CAKI-1 renal) | growth (A498 renal) | growth (CCRF-CEM leukemia) | growth (MOLT-4 leukemia) | growth (SK-MEL-2 melanoma)
1 | COc1ccc(-c2nc([C@@H](C)Sc3nc(N)cc(N)n3)c(C)s2)cc1OCCN1CCOCC1 | 103% | 97.4% | 91.9% | 91.3% | 79.8% | 82.2% | 84.3% | 95.8% | 113% | 105% | 99.8% | 73.7% | 104% | 92.3% | 90.6% | 35.6% | 83.7% | 85.1% | 
2 | O=C(Nc1ccc(-c2ccc3c(c2)NC(=O)/C3=C\c2ccc[nH]2)cc1)NC1CC1 | 88.3% | 88% | 89.8% | 92.6% | 99.4% | 94% | 97.7% | 89.3% |  | 47.5% | 101% | 88.2% | 108% | 101% | 99.9% |  | 86.1% | 94.2% | 112%
3 | O=c1[nH]nc(-c2ccccc2)c2sc3ncc(-c4ccc(Br)cc4)n3c12 | 94.5% | 9.13% (active) | 19.7% | 44.7% | 50.2% | 78.9% | 47.5% | 36.9% | 57.6% | 67.3% | 46.1% | 73.3% | 109% | 75.7% | 56.1% |  | 22.4% | 41.7% | 18.4%
4 | N#Cc1c(-c2cccc([N+](=O)[O-])c2)nc(SCC(=O)c2ccc(Cl)cc2)[nH]c1=O | 103% | 105% | 72.2% | 92.8% | 100% | 106% | 93.6% | 96% | 107% | 99.8% |  | 80.6% | 102% | 103% | 88.8% | 92.3% | 2.87% (active) |  | 110%
5 | CCCCNC(=O)Oc1ccc(/C(=C(\C)c2ccccc2)c2ccc(OCCN3CCCCC3)cc2)cc1 | 9.66% (active) | 0.947% (active) | 84.6% | 71.5% | 55.3% | 68.9% | 41.8% | 62% | 46.7% | 76.2% | 70.7% | 40.4% | 85.3% | 90.1% | 46.9% |  | 66.3% | 53.8% | 72.7%
6 | c1ccc(Cn2cnc3ccc(-c4nc(-c5ccc6c(c5)ncn6C5CCCCC5)cn5ccnc45)cc32)cc1 | -9.03% (active) | -48.7% (active) | -67.4% (active) | 19.6% | -39.5% (active) |  |  | -87% (active) |  | -12.3% (active) | -35.4% (active) | -51.4% (active) | 5.2% (active) | 19.9% | 43.3% | -71.8% (active) | 5.6% (active) | 4.39% (active) | -36.7% (active)
7 | COc1cc(/C=C\c2cc(OC)c(OC)c(OC)c2)cc(NC(=O)/C=C/c2cc(OC)c(OC)c(OC)c2)c1OC | 34.6% | 32% | 51.8% | 72% | 29.3% |  | 29.7% | 35.5% | 47.6% | 47.6% | 66.9% | 24.9% | 71.3% | 52.7% | 22.7% | 41.5% | 25.8% | 30.9% | 47%
8 | c1ccc(-c2c(-c3ccccc3)[n+](Cc3ccc4ccccc4c3)c(-c3cccc4ccccc34)n2Cc2ccc3ccccc3c2)cc1 | -52.9% (active) | -49.7% (active) | -57.9% (active) | -68.9% (active) | -60.8% (active) |  | -64.8% (active) | -98.9% (active) | -71.8% (active) | -10.9% (active) | -81.6% (active) | -93.5% (active) | -78% (active) | -100% (active) | -97.2% (active) |  | 1.74% (active) | -25.8% (active) | -77.9% (active)
9 | COc1ccc(/C=C2\Oc3cc(OCCCN4CCCCC4)ccc3C2=O)cc1OC | 76.4% | 59.3% | 78.9% | 93.7% | 79.6% |  | 99.1% | 81.7% | 105% | 91.5% | 93.5% | 67.9% | 89.1% | 93.2% | 92.8% |  | 28.9% | 83.3% | 108%
10 | N#Cc1cc(-c2nc3ccccc3s2)c(=O)n(NS(=O)(=O)c2ccccc2)c1N | 108% | 107% | 73.1% | 103% | 102% | 101% | 97.1% | 99.4% | 121% | 101% |  | 72.7% | 137% | 99.5% | 81.8% |  | 105% | 107% | 104%
11 | Cn1c(-c2c(N)n(CCCN3CCOCC3)c3nc(C#N)c(C#N)nc23)nc2ccccc21 | 67.1% | 68% | 38.4% | 76.1% | 35.5% | 92.9% | 77.2% | 67.7% | 59.1% | 66.3% | 40.5% | 12.4% | 46.8% | -79.1% (active) | 57.6% | 90.6% |  | 31.5% | 109%
12 | O=C(/C=C/c1ccc[nH]1)c1ccc(-n2ccc(C(F)(F)F)n2)c(F)c1 | 85% | 92.5% | 75.6% | 101% | 48.1% | 97.6% | 84.9% | 97.7% | 100% | 80.2% | 92.1% | 46.9% | 104% | 103% | 93% |  | 59.7% | 84% | 108%
13 | CC(=O)O[C@@H]1C2CCC3C(CC[C@@]4(C)C3CC[C@@H]4C(C)N(C)C)[C@@]2(C)CC[C@@H]1NC(=O)C=C(C)C (stereo not given in full) | -58.1% (active) | -39.5% (active) | 12% | 65.6% | 10.5% | -93.1% (active) | -49.9% (active) | -43.5% (active) | -91.7% (active) | 30.8% | 32.7% | 6.19% (active) | 47.2% | 25.4% | -6.25% (active) | 60.6% | -12% (active) | -50.6% (active) | 31.9%
14 | CC1(C)NCCC[C@]2(C)[C@H]3CC(=O)[C@H]4[C@@H]5C[C@](C)(CO)CC[C@]5(C)CC[C@@]4(C)[C@]3(C)CC[C@@H]12 | 98.9% | 69.8% | 78.1% | 99.4% | 83.5% | 98.3% | 98% | 97.1% | 105% | 96.9% | 101% | 95.5% | 100% | 102% | 81.6% | 100% | 93.1% | 67% | 
15 | NC(=NCCCOc1ccc(F)cc1)Nc1ccc(Cl)cc1 | 69.4% | 13.8% | 80.9% | 55.2% | 50.2% | 4.33% (active) | 56.8% | 83.9% | 88.3% | 52.8% | 65.1% | 49.1% | 64% | 18.3% | 39% |  | 49.7% | 23.5% | 84.6%
16 | CCNc1nc2ccc(Nc3ccnc4cc(Cl)ccc34)cc2[nH]1 | 89.8% | 51.1% | 87.3% | 84.8% | 63.9% | 82.6% | 92.5% | 70.6% |  | 89.9% | 75.3% | 84.9% | 99.4% | 103% | 98.9% | 89.5% | 42.8% |  | 103%
17 | COc1ccc(C(=O)c2nc3ccccc3n2CC(=O)c2ccc(F)cc2)cc1 | 56% | 55% | 59.6% | 95.6% | 83.2% | 88% | 65.3% | 94.5% | 80.2% | 190% | 92.7% | 88.3% | 84.2% | 105% | 115% | 116% | 79.6% | 74.8% | 72.4%
